GDH-TPI inh: GDH-TPI coupled enzyme inhibition counter-screen; GDH-TPI coupled enzyme counterscreen, NADH absorbance; inhibition, % at 4.8 µM; 360,000 compounds, 1.2% hits; AID 588335; in the data active = inhibition above about 30%;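 note: 0% = DMSO wells and 100% = wells lacking the enzyme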
RecA splice inh: blocks M. tuberculosis RecA intein splicing; cell-free RecA intein splicing, fluorescence; inhibition, % (no concentration beside the values); 290,000 compounds, 0.75% hits; AID 2221; in the data active = inhibition above about 30%;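 note: 0% = vehicle wells and 100% = reference inhibitor control wells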
Mtb UGM inh: Mtb UDP-galactopyranose mutase inhibition | inhibition, % at 10 µM | 320,000 compounds, 0.06% hits | purified UGM, fluorescence polarization probe displacement | AID 504406; in the data active = inhibition above about 10%, passing the limit was not always enough
Mtb FBA inh: inhibits M. tuberculosis FBA enzyme. 360,000 compounds, 2.3% hits. purified M. tuberculosis FBA, fluorescence read-out. P9WQA3. inhibition, % at 1 µM; in the data active = inhibition above about 27%;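 note: 0% = vehicle and 100% = reference inhibitor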
Target sequence (P9WQA3 whole entry, looked up): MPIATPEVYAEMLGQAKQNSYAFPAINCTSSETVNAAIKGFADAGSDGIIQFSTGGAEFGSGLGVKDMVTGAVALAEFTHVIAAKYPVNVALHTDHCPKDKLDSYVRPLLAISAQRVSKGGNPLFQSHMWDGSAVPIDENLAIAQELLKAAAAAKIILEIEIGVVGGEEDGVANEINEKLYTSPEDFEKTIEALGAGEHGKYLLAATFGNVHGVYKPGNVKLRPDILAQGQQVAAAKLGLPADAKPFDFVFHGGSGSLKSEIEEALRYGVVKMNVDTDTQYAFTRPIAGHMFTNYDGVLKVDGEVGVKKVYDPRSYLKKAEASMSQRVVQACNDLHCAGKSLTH
Mtb betalactam: beta-lactam sensitization of Mtb H37Rv; M. tuberculosis H37Rv growth with meropenem, percent inhibition; inhibition, % at 25 µM; 330,000 compounds, 0.27% hits; call rule not given here;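 note: growth measured after seven days incubation then overnight dye step; 0% = bacteria only wells and 100% = bacteria with antibiotic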
Rv3671c protease: inhibitors of M. tuberculosis serine protease Rv3671c. P9WHR9. inhibition, % at 5.96 µM. 320,000 compounds, 0.048% hits; in the data active = inhibition above about 38%;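 note: extracellular domain of Rv3671c used as enzyme; 0% = enzyme with DMSO and 100% = no enzyme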
Active calls of the source: *; . = no result given; + = active, no number. Hits are enriched below; roughly 4% of the tested compounds scored in any of these assays.

SMILES | GDH-TPI inh | RecA splice inh | Mtb UGM inh | Mtb FBA inh | Mtb betalactam | Rv3671c protease
CCCNC(=O)C1(C)CCN(C(=O)COc2ccc(C(C)(C)C)cc2)C1 (stereo not drawn) | 3.6 | . | . | 0.4 | . | .
Cc1ccccc1Oc1ccc2c(c1)[C@@H]1C[C@H](N(C)C(=O)c3ccco3)[C@H]([C@H](C)O)C(=O)N1CC2 | 4.1 | . | . | -0.8 | . | .
N#C/C(=C\C=C\c1ccccc1)C(=O)NCc1ccco1 | 63.4* | -3.5 | 0.9 | -5.2 | -5.1 | -29.3
COc1ccccc1NS(=O)(=O)c1cc(N)ccc1N1CCOCC1 | 6.0 | . | 4.0 | -0.7 | 1.9 | -7.5
CCN(CC(=O)Nc1ccc(NC(C)=O)cc1)C(=O)CCCc1c[nH]c2ccccc12 | 1.8 | . | 1.7 | 3.0 | 3.1 | -0.9
COc1cccc(C(O)c2nc(-c3ccc4ccccc4c3)cs2)c1 (stereo not drawn) | 6.6 | . | . | 2.5 | . | .
COc1ccc2cc(C(=O)C3CCCN(C(=O)c4ccnn4C)C3)ccc2c1 (stereo not drawn) | 8.8 | 0.8 | -1.4 | 155.2* | 2.2 | -3.7
COc1ccc(NC(=O)CN(C)C(=O)c2cccc3ccccc23)cc1 | 1.4 | 1.6 | 0.8 | 131.4* | -7.7 | -11.6
COc1ccc(/C=C/C(=O)Nc2ccc(C(N)=O)cc2)cc1OC | 53.1* | 1.0 | 3.6 | 5.7 | -2.8 | -4.9
COc1ccc2oc(C(=O)OC(C)C(=O)NCc3ccccc3)c(C)c2c1 (stereo not drawn) | 5.2 | -2.3 | -0.9 | 24.7 | -7.9 | 9.7
COc1ccc(/C=N/NC(=O)c2[nH]c3ccc(Br)cc3c2-c2ccccc2)c(C(=O)O)c1OC | 38.8* | 7.8 | -0.3 | 6.7 | 66.5 | -14.9
CCN(CC)C(=O)CSc1nc2c(sc(=S)n2-c2ccccc2)c(=O)n1-c1ccc(OC)cc1OC | 2.6 | -57.0 | -0.4 | + | 62.7 | -1.6
COc1ccc(CC2S/C(=N/N=C/c3ccccc3O)NC2=O)cc1 (stereo not drawn) | 36.7* | -7.9 | -0.7 | -0.4 | 98.7 | 6.7
O=C(NNC1=Nc2ccccc2SC1)c1ccc(Cl)cc1 | 37.9* | 0.1 | -0.8 | -0.6 | 95.7 | 5.2
COc1ccc(Nc2nc(N)nc(CCl)n2)cc1 | -2.3 | 3.4 | 0.2 | 5.8 | 99.3 | -1.7
CC(C)(C)c1csc(NC(=O)c2c(F)c(F)c(F)c(F)c2F)n1 | 0.0 | 31.2* | -0.5 | 1.7 | 99.0 | -4.8
Cc1ccccc1-c1nnnn1C1CCS(=O)(=O)C1 (stereo not drawn) | 0.0 | 0.4 | -1.0 | -2.0 | -9.3 | -10.5
C/C(=N\N=C(/N)SC1CC(=O)N(c2cccc(Cl)c2)C1=O)c1cccs1 (stereo not drawn) | 40.0* | 8.1 | -0.8 | -4.8 | 15.9 | -31.8
Cc1ccc2cc3cc(C(=O)NCCN4CCOCC4)oc3nc2c1 | 47.7* | -1.5 | -1.5 | 91.3* | 2.5 | -3.5
Clc1ccc(CNCCCSc2ncccn2)cc1Cl | -9.4 | -2.7 | 2.8 | -0.1 | 0.1 | -11.6
C/C=C/c1ccc(OCC(=O)Nc2cc(S(=O)(=O)N3CCOCC3)ccc2N2CCCC2)c(OC)c1 | -8.6 | 7.5 | 1.2 | -1.4 | -0.2 | 7.7
c1cncc(Nc2c3ccccc3nc3ccccc23)c1 | 9.5 | -3.2 | 1.5 | 40.2* | 3.4 | 6.5
O=c1c(-c2ccc([N+](=O)[O-])cc2)coc2c(O)c(O)ccc12 | 16.7 | -1.8 | -1.6 | -1.5 | -8.2 | -9.3
O=C(COC(=O)c1ccc2c(c1[N+](=O)[O-])C(=O)c1ccccc1C2=O)NC1CC1 | -2.9 | 70.6* | 0.0 | -1.2 | 2.6 | -2.5
O=C(O)c1ccccc1NS(=O)(=O)c1ccc(N/N=C/c2ccc(O)c(O)c2)c([N+](=O)[O-])c1 | 46.3* | . | . | 1.5 | . | .
SMILES | GDH-TPI inh | RecA splice inh | Mtb UGM inh | Mtb FBA inh | Mtb betalactam | Rv3671c protease
O=C(COC(=O)COc1cccc(Br)c1)NCc1ccc2c(c1)OCO2 | -0.9 | . | 11.2* | -2.5 | -5.3 | -3.4
CC1=CC2=NC(=O)CC(C)(C(=O)N(CC(=O)NC(C)C)C3CCCC3)N2C=C1 (stereo not drawn) | . | -1.8 | 5.4 | . | 1.0 | -1.5
Cc1ccc(/C=C/C(=O)OCn2nnc3ccccc3c2=O)o1 | 34.0* | -2.7 | 0.7 | 0.8 | 99.7 | -7.3
CCc1noc(C)c1C(=O)Nc1ccc(S(=O)(=O)N2CCC(C)CC2)cc1 | -2.1 | -0.3 | -1.0 | -0.6 | -6.6 | 0.6
Cc1ccc(C(=O)N/C(=C\c2ccc(-c3cccc([N+](=O)[O-])c3)o2)C(=O)NCCCN(C)C)cc1 | 58.6* | 0.6 | -0.8 | -1.3 | 1.4 | -1.6
Cc1ccc2cc3cc(C(=O)NCCCN4CCCC4=O)oc3nc2c1 | 22.3 | -0.8 | -0.2 | 155.7* | -4.5 | 1.1
Cc1cc(OC(C)C(=O)NCCCN2CCCC2=O)c2c(C)c(C)c(=O)oc2c1 (stereo not drawn) | 0.4 | 4.3 | -1.5 | 112.3* | -3.0 | -7.2
CSCCC(NS(=O)(=O)c1ccccc1F)C(=O)NCc1ccncc1 (stereo not drawn) | 1.4 | 0.2 | -1.1 | -1.4 | -6.8 | 1.4
CCN(CC)C(=O)c1[nH]cnc1C(=O)Nc1cccc(Cl)c1 | -3.4 | . | -0.8 | -0.8 | 31.4 | -3.3
CC(Oc1ccc(C#N)cc1)C(=O)NC1CCCC1 (stereo not drawn) | 2.7 | . | 5.5 | 5.5 | 2.0 | -1.0
COc1ccc(NC(=O)CN(Cc2ccco2)Cc2ccco2)cc1S(=O)(=O)N1CCCCC1 | 4.2 | . | 1.2 | -2.8 | -9.3 | 3.6

High-throughput results: PubChem BioAssay, several laboratories
